SMILES strings stand for the structures. Screen size: about 330,000 compounds; about 2,600 (0.79%) were called active. The list comes from a sample in which actives are over-represented; it also holds similar structures and randomly drawn compounds. A number with no mark means an inactive call.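 How the source made its calls: active means mean ATP rescue above about 67%, or every replicate alone reaching that limit (limit read from the data, passing the limit was not always enough); inconclusive means no clear call, values can overlap the other calls; inactive means mean under the limit and some replicate under it.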

The nature of the test: suppressors of statin myotoxicity in C2C12 myotubes, primary screen, cell-based, single point, plate reader (AID 602340).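 Further: myotubes were challenged with 10 µM simvastatin during compound exposure.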 The note with it: C2C12 myotubes + simvastatin, ATP luminescence, 48 h; at 7.49 µM; active compounds read high; scaled: DMSO 0, geranylgeraniol control 100.
As to `COc1ccccc1N1CCN(C(=O)CSc2nnc(-c3ccoc3C)o2)CC1`, the rescue of ATP level was 2.45%.
With `O=C(C[C@H]1C=C[C@H](NC(=O)CN2CCOCC2)[C@@H](CO)O1)NCc1cccc(F)c1`, the rescue of ATP level was -2.71%.
On to `Cn1c(=O)[nH]c(=O)c2c1nc(N1CCN(C(c3ccccc3)c3ccccc3)CC1)n2CCO`, for which the rescue of ATP level is 41.4%.
As to `C[C@@H]1CN([C@@H](C)CO)C(=O)Cc2cc(NS(=O)(=O)c3cccs3)ccc2O[C@@H]1CN(C)S(=O)(=O)c1ccc(F)cc1`, the rescue of ATP level was -10.2%.
With `CO[C@H]1CN(C)C(=O)c2ccc(NS(C)(=O)=O)cc2OC[C@@H](C)N(Cc2ccccc2)C[C@@H]1C` the figure was 7.75%; with `COc1ccc(C)cc1NC(=O)NCc1ccccn1`, -3.96%; with `CC(=O)c1c(C)n(-c2ccc(C)cc2)c2ccc(O)cc12`, -0.235%.
Consider `C[C@H]1CN([C@@H](C)CO)S(=O)(=O)c2ccc(C#Cc3ccccc3F)cc2O[C@@H]1CN(C)C(=O)c1ccc2c(c1)OCO2`, for which the rescue of ATP level is -14.8%.
Regarding `CC(=O)CCS(=O)(=O)c1ccc(C)c(C)c1`, the rescue of ATP level is 101% (active).
As for `Cc1cc(C(=O)OCC(=O)c2c(N)n(C)c(=O)n(C)c2=O)c(C)o1`, the rescue of ATP level was 148% (active).
With `CC(C)NC(=O)N(C)C[C@@H]1Oc2ccc(N(C)C)cc2C(=O)N([C@@H](C)CO)C[C@H]1C`, the rescue of ATP level is -49%.
In the case of `CS(=O)(=O)Nc1ccc2c(c1)[C@H]1C[C@@H](CC(=O)NCCc3ccccc3)O[C@@H](CO)[C@H]1O2`, the rescue of ATP level is 3.14%.
Regarding `Cc1ccc(-c2csc(NC(=O)c3cccs3)n2)cc1`, the rescue of ATP level is 112% (active).
`O=C(Nc1ccccc1[N+](=O)[O-])C1C(c2ccccc2)=C1c1ccccc1`: the rescue of ATP level was 2.4%.
Turning to `N#CCC(=O)Nc1ccc(C(=O)OCC(=O)Nc2sc3c(c2C#N)CCCC3)cc1`, the rescue of ATP level is 4.12%.
For the compound `CN1C(=O)c2cc(NS(=O)(=O)c3ccc(F)cc3)ccc2OC[C@@H]2O[C@@H](CC(=O)O)CC[C@H]21`, the rescue of ATP level was 1.01%.
Consider `O=C(C[C@@H]1CC[C@@H]2[C@H](COC[C@H](O)CN2Cc2cccc(-c3ccncc3)c2)O1)N1CCOCC1`, for which the rescue of ATP level was 7.32%.
As to `C=CCN(C(=O)Nc1ccc2c(c1)nc(C)n2C)c1ccccc1`, the rescue of ATP level is -0.158%.
`O=C(NCc1ccco1)c1cc2sccc2n1Cc1ccc(F)cc1`: the rescue of ATP level is 160% (active).
On to `Cc1ccc(S(=O)(=O)Nc2ccc3c(c2)C(=O)N([C@@H](C)CO)C[C@@H](C)[C@H](CN(C)Cc2ccc(C(F)(F)F)cc2)O3)cc1`, for which the rescue of ATP level is 9.63%.
Take `CCCC(O)C#Cc1cnc2c(c1)C(=O)N([C@H](C)CO)C[C@H](C)[C@H](CN(C)Cc1ccc(F)cc1)O2` (stereo not given in full): the rescue of ATP level is -2.92%.
Take `Cc1ccnc(NC(=O)CCNS(=O)(=O)c2ccc(C)c(C)c2)c1`: the rescue of ATP level is 0.26%.
Regarding `CCC(=O)Nc1ccc(C(=O)NNC(=O)c2ccc(Cl)cc2)cc1`, the rescue of ATP level is -2.53%.
Next, `CC(C)NC(=O)Nc1ccc2c(c1)CC(=O)N([C@@H](C)CO)C[C@@H](C)[C@@H](CN(C)S(=O)(=O)c1ccccc1)O2`: -17%; `CCOC(=O)C1CCN(C(=O)CSc2cc(=O)n(C)c3ccccc23)CC1`: 4.85%.
As for `O=S(=O)(c1ccccc1)N(CC(O)CN1CCCCC1)c1ccccc1` (stereo not given), the rescue of ATP level is 152% (active).

The record behind these values is PubChem BioAssay AID602340 (Broad Institute, 2012).
